These results are taken from ChEMBL document CHEMBL3988442, “University of Dundee, Small-Polar-MMV Screening Library” (2021).

Among all 48,000 compounds or so, about 13,000 (27%) showed an effect of 50% or more. Some of the results follow.

For the assay, the system named is Wolbachia pipientis. The experiment in a line: Anti-Wolbachia Cell-Based Screen. It counts as functional. Also on record: scale not given: in the data most compounds retested in dose-response had high values. To be noted: 5 µM.
For the molecule `CCCS(=O)(=O)N1CCC2(CCCC(=O)N2C)CC1`, the “Percent Effect” value came to -27.87%.
The figure for `CCCN(C(=O)COCC)c1cccc(C)c1` is -29.78%; for `CN(C)[C@@H]1CCN(C(=O)c2ccco2)[C@H]1Cc1cnn(C)c1.O=C(O)C(F)(F)F` it is -8.002%; for `Cc1ccc(OCC(C)NS(C)(=O)=O)cc1C` (stereo unspecified) it is 1.577%.
For the molecule `CCc1nc(C(=O)N2CCN(C)CC2C)nn1-c1ccccc1Cl` (stereo unspecified), the “Percent Effect” value is 4.953%.
Turning to `Cc1nnc2n1CCN(Cc1csc(-c3ccc(F)cc3)n1)C2`, the “Percent Effect” value is listed as -7.701%.
For the molecule `COc1ccccc1C1(O)CCCN(C(=O)c2ccnn2C(C)C)C1` (stereo unspecified), the “Percent Effect” value is reported as 100.6%.
Take `COCC1CCN(S(=O)(=O)N2C[C@H](c3ccccc3)[C@@H](N)C2)CC1`: the “Percent Effect” value was -1.102%.
Take `Cc1cc(CN2CC[C@@H]3[C@@H](CCC(=O)N3CCc3c[nH]cn3)C2)oc1C`: the “Percent Effect” value is recorded as -14.05%.
In the case of `CN(Cc1nc(Cc2cccc(C(F)(F)F)c2)no1)C1CCOCC1`, the “Percent Effect” value is 106.5%.
`OC(CN(Cc1ccccc1)Cc1ccncc1)c1cccs1` (stereo unspecified): the “Percent Effect” value is listed as 13.62%.
In the case of `Cc1ccc(C(NC(=O)CN2CCc3c(ncn3C)C2)C2CC2)cc1` (stereo unspecified), the “Percent Effect” value was 0.6431%.
`CC(C)c1nccn1CCC(=O)N1CCCC1c1cccn1C` (stereo unspecified): the “Percent Effect” value is recorded as 1.985%.
For `COc1ccc(C(=O)NCC(=O)N(Cc2ccsc2)C2CC2)cc1OC`, the “Percent Effect” value was -17.21%.
In the case of `O=c1[nH]nc(SCC2CCCCO2)n1C1CC1` (stereo unspecified), the “Percent Effect” value is recorded as 3.518%.
Turning to `CN(C)C(=O)CN1C(=O)[C@H]2CC[C@@H]1CN(Cc1ccccc1C#N)C2`, the “Percent Effect” value is -21.45%.
On to `O=C(c1ccc2c(c1)COC2)N1CCN(CC2CC2)CC1`, for which the “Percent Effect” value turned out to be -6.158%.
Take `COc1nc2ccn(CCNc3cc(C)ccn3)c(=O)c2cc1C#N`: the “Percent Effect” value is -7.591%.
For `CN(C1CCCC1)C(C)(C)C(=O)NCCS(C)(=O)=O`, the “Percent Effect” value worked out at 3.461%.
On to `COc1ccc(CN2C[C@@H](OCc3csc(C)n3)[C@H]3COC[C@H]32)cc1.O=C(O)C(F)(F)F`, for which the “Percent Effect” value is -4.618%.
As to `COc1ccc(CN(Cc2cncn2C)CC2CCCO2)cc1OC.O=C(O)CC(O)(CC(=O)O)C(=O)O` (stereo unspecified), the “Percent Effect” value was determined as -10.71%.
The figure for `Cc1ncsc1-c1cc(C(=O)NCCO)ccn1` is 109.9%; for `N#Cc1cccc(CNC(=O)NC2CCN(CC(F)F)CC2)c1` it is -0.5422%; for `CCC1=N[C@@]2(CC[C@@H]3CN(Cc4ccccc4C)C[C@@H]32)C(=O)N1C.O=C(O)C(F)(F)F` it is 114.6%.
On to `CCc1ncc2c(n1)CN(Cc1nc(-c3ccsc3)no1)CC2`, for which the “Percent Effect” value came to -2.841%.
As to `CCNC(=O)C(C)(C)NC(=O)NCc1cccc(Br)c1`, the “Percent Effect” value is recorded as 5.794%.
